Screens as filed in PubChem BioAssay.
Most compounds without a hit are left out; they make up all but 3.4% or so of the library.
esBAF inh – SWI/SNF esBAF complex inhibition; actives 2% (n = 350,000); mouse ES cells, Bmi1-luciferase knock-in reporter, 24 h; 100% = twice the neutral-well signal; reporter increase, % at 12.5 µM; in the data active = activation above about 40%; inconclusive = no clear call, values can overlap the other calls;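 also: 0% = median of the plate's neutral control wells and 100% = double that signal; a rise in the Bmi1 reporter signal indicates esBAF inhibition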
miR-122 sensor – blocks miR-122 activity in Huh7 sensor cells; AID 602342; activation (reporter increase), % at 12.5 µM; Huh7 miR-122 Renilla luciferase sensor, 48 h; neutral wells = 0, positive control = 100; actives 0.3% (n = 340,000);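 active = mean replicate activation score at least 90 and every replicate individually at or above 90; inconclusive = only one of the two criteria met; inactive = neither criterion met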;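 also: higher luciferase means less miR-122 activity so hits act as miR-122 inhibitors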
HIV Env fusion – blocks HIV Env-driven cell-cell fusion; HeLa-JRFL Env/CEM21 cell fusion, luciferase; inhibition, % at 12.3 µM; actives 1.1% (n = 360,000); AID 651610;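 active = mean replicate inhibition score of at least 50 and every replicate individually at or above 50; inconclusive = only one of the two criteria met; inactive = mean below 50 and not all replicates reaching 50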;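 also: 0% = plate neutral controls and 100% = maraviroc near 300 nM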
MITF TRPM1 HTS – increases MITF-driven TRPM1 promoter luciferase signal | SK-MEL-5 TRPM1-promoter luciferase, 24 h; % of positive control, neutral wells = 0 | activation, % at 12.5 µM | actives 0.75% (n = 300,000) | AID 588334;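 active = mean activation of at least 80% with every replicate also reaching 80%; inconclusive = mean reaches 80% but some replicate falls short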;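 also: 0% = neutral control wells and 100% = parthenolide positive control wells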
Wnt act – activates Wnt/beta-catenin signaling in a reporter cell assay; activator, plate reader; activation, % at 9.35 µM; actives 1.2% (n = 300,000); AID 743398; in the data active = activation above about 30%, passing the limit was not always enough; inconclusive = no clear call, values can overlap the other calls;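 also: 0% = neutral control wells and 100% = positive control wells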
* marks the source's active call; other numbers are inactive results; ? = inconclusive; . = no result given; [ ] = remark or other dose.

SMILES	esBAF inh	miR-122 sensor	HIV Env fusion	MITF TRPM1 HTS	Wnt act
CCOC(=O)Nc1nnc(-c2ccc(OC)cc2)s1	79*	3	.	40	.
Cc1noc(/C=C/Nc2ccc(F)cc2F)c1[N+](=O)[O-]	.	.	-127	47	40*
COc1ccc(S(=O)(=O)N(C)C[C@H]2Oc3c(NS(=O)(=O)c4ccc(Cl)cc4)cccc3C(=O)N([C@H](C)CO)C[C@H]2C)cc1	-7	4[16.7 µM]	-3[16.7 µM]	.	.
Cc1nc(/C=C/c2ccccc2)cc(/C=C/c2ccccc2)n1	35	4	-40	17	29
CC12CC3CC(C)(C1)CC(C(=O)NCc1ccncc1)(C3)C2	-6	-1	101*	-5	0
COc1ccc(/C=C/c2ccc3cccc(O)c3n2)cc1Br	44*	3	-35	58	23
C[C@@H]1CN([C@@H](C)CO)S(=O)(=O)c2ccc(C#CC3(O)CCCC3)cc2O[C@@H]1CN(C)C(=O)Nc1ccccc1	-7	30[16.7 µM]	-107[16.7 µM]	.	.
COc1ccc(C(=O)Nc2ccc3c(c2)nc2n3CCSC2)cc1	33	-4	-149	.	49*
CN1C(=O)NC(c2ccccc2)(C(F)(F)F)S/C1=C(/C#N)c1nnc(N2CCOCC2)n1-c1ccccc1 (configuration not stated)	.	.	-2	-4	67*
O=C(CSc1ccc(-c2cccs2)nn1)N1CCCCCC1	50*	2	.	-7	.
COCC(C)n1c(SCC(=O)NNC(=O)c2ccccc2)nc2ccccc2c1=O (configuration not stated)	7	-3	2	-6	1
COc1cc(NC(=S)NC(=O)c2ccco2)ccc1NC(=O)C(C)C	.	.	-1	8	1
Cc1ccc(-c2nc3ccc(C)cn3c2CC2CCCCC2)cc1	.	.	0	.	24
Cc1ccc(N(Cc2cc3ccc(C)cc3[nH]c2=O)C(=O)c2ccco2)cc1	.	.	14	0	2
Cc1ccc(Nc2ncnc3c2oc2ccccc23)cc1	47*	12	.	19	.
CN(C)S(=O)(=O)c1ccc2c(c1)C(=NNC(N)=O)c1cc(S(=O)(=O)N(C)C)ccc1-2	-4	.	12	-8	0
CC(=O)N(C)C[C@H]1Oc2ncc(-c3cccc(C#N)c3)cc2C(=O)N([C@H](C)CO)C[C@H]1C	1	-4[16.7 µM]	0[16.7 µM]	.	.
COc1ccc(C(=O)Nc2cc3c(cc2Cl)OCCCO3)cc1	59*	-3	.	77	.
CC(=O)c1ccc(Nc2ccc(-c3ccccc3C)nn2)cc1	83*	-5	-33	85*	39*
Cn1nnc2cc(C(=O)Nc3ccc4ccccc4c3)ccc21	.	.	-79	?	56*
C[C@@H]1CN([C@H](C)CO)C(=O)c2cc(NC(=O)c3ccncc3)ccc2O[C@H]1CN(C)S(C)(=O)=O	-3	-8[16.7 µM]	0[16.7 µM]	.	.
Cc1ccc(-c2ccc3c(c2)O[C@H](CN(C)S(C)(=O)=O)[C@@H](C)CN([C@H](C)CO)S3(=O)=O)cc1	-4	21[16.7 µM]	-2[16.7 µM]	.	.
Cc1cc(Cl)n2c(nc3ccccc32)c1C#N	.	.	-56	-81	5
COC(=O)C(Cc1ccc(O)cc1)NC(=O)c1ccc2c(c1)OCCO2 (configuration not stated)	55*	-4	-13	19	10
O=C(C[C@H]1C=C[C@H](NC(=O)c2ccccn2)[C@@H](CO)O1)NCc1cccc(F)c1	-1	.	9[16.7 µM]	.	.
SMILES	esBAF inh	miR-122 sensor	HIV Env fusion	MITF TRPM1 HTS	Wnt act
COc1ccc(C(=O)Nc2ccc3c(c2)OCCO3)cc1Br	48*	-4	-96	.	2
O=C(CCCN1CCOCC1)c1ccc2c(c1)OCCO2	50*	1	.	35	.
COCC(=O)Nc1ccc2c(c1)C(=O)N(C)C[C@H](OC)[C@@H](C)CN(C(=O)c1cnccn1)[C@@H](C)CO2	-5	6[16.7 µM]	.	.	.
COc1cccc(S(=O)(=O)N(C)C[C@H]2Oc3cc(C4=CCCC4)ccc3S(=O)(=O)N([C@H](C)CO)C[C@H]2C)c1	2	10[16.7 µM]	95*[16.7 µM]	.	.
CCC(CC)C(=O)Nc1cccc(C(=O)Nc2ccc3c(c2)OCO3)c1	47*	4	.	74	16
CN(C)C(=O)OCc1c(-c2ccccc2)ncc2ccccc12	.	.	-16	-3	0
COc1cc(NC(C)=O)ccc1NC(=O)c1cc2ccccc2o1	55*	-6	-30	39	3
Cc1csc(NC(=O)COc2ccc3c(c2)CCC3)n1	64*	-5	-47	78	20
Nc1nc2ccc(OC(F)(F)F)cc2s1	43*	-2	-41	41	11
COc1ccccc1CC(=O)Nc1ccc(NC(=O)c2cccs2)cc1	12	.	7	31	-1
C[C@@H]1CN([C@H](C)CO)C(=O)Cc2cc(NC(=O)Nc3ccc4c(c3)OCO4)ccc2O[C@H]1CN(C)CC1CC1	-1	-16[16.7 µM]	-1[16.7 µM]	.	.
CC(C)(C)NC(=O)COC(=O)c1snc(C(=O)NC2CCCCC2)c1N	.	-13	101*	-13	-6
Cc1nc(C)c(-c2csc(Nc3cccc(O)c3)n2)s1	.	.	-235	42	85*
O=C(C[C@@H]1C[C@@H]2c3cc(NC(=O)C4CCOCC4)ccc3O[C@@H]2[C@H](CO)O1)NCc1ccccc1F	0	-2[16.7 µM]	71*[16.7 µM]	.	.
Cc1ccc(C(c2nnnn2CS(=O)(=O)c2ccc(C)cc2)N2CCCC2)cc1 (configuration not stated)	.	8	73*	0	1
O=C(CSc1nncs1)NC(=O)Nc1ccc2c(c1)OCCO2	26	0	-28	57	37*
O=S(=O)(N[C@H]1CC[C@@H](CCn2cc(-c3cccnc3)nn2)O[C@H]1CO)c1ccccc1	-2	.	6[16.7 µM]	.	.
Cc1cccc(OCC(=O)Nc2cc(NC(=O)COc3cccc(C)c3C)cc(C(=O)O)c2)c1C	-7	4	-15	.	0
O=C(c1ccc2c(c1)OCO2)N(CC1CCCO1)C1(C(=O)NC2CCCCC2)CCCCC1 (configuration not stated)	-10	0	135*	.	-2
CO[C@H]1CN(C)C(=O)c2cc(NC(C)=O)ccc2OC[C@@H](C)N(CC2CC2)C[C@@H]1C	0	.	.	.	.
CC(=O)NC1C(c2nc3ccccc3s2)=C(c2ccccc2)C(=O)N1c1ccc(C)cc1 (configuration not stated)	21	-17	-61	.	33*
CCCCC(=O)c1c(O)c2ccccc2oc1=O	59*	-7	.	-6	.
CCCc1cc(C(=O)Nc2cccc(Cl)c2)no1	54*	.	.	.	47*
CC1CCCN(C(=O)c2ccc(Cl)c(S(=O)(=O)N3CCCCCC3)c2)C1 (configuration not stated)	58*	4	-11	16	5
O=C(CC(Nc1ccc(Cl)cc1Cl)C(=O)O)c1ccccc1 (configuration not stated)	.	3	6	-14	-13
SMILES	esBAF inh	miR-122 sensor	HIV Env fusion	MITF TRPM1 HTS	Wnt act
CO[C@H]1CN(C)C(=O)c2ccc(NS(=O)(=O)c3ccc(Cl)cc3)cc2OC[C@H](C)NC[C@@H]1C	.	.	9[16.7 µM]	.	.
O=C(Cc1ccccc1[N+](=O)[O-])NCc1ccc(Cl)cc1Cl	.	.	-38	94*	17
O=C1C(=Cc2ccccc2Cl)CCc2ccccc21	.	.	-5	.	3
C[C@@H]1CN([C@@H](C)CO)C(=O)Cc2cc(NS(C)(=O)=O)ccc2O[C@@H]1CN(C)C(=O)Nc1ccc(F)cc1	0	-2[16.7 µM]	.	.	.
COc1ccc(/C=C/c2c(-c3ccc(OC)cc3)oc3ccccc23)cc1	-3	3	56*	1	10
CC1(C(=O)OCc2cc(=O)n3cc(Br)ccc3n2)CC1(Cl)Cl (configuration not stated)	83*	-18	-31	?	6
COc1ccc2cc(-c3ccccc3F)ncc2c1	-13	-2	-230	66	38*
